Source: PubChem BioAssay (several laboratories)
Shown are actives, neighbours in structure and some others; about 2.2% of the full set was active somewhere.
APP 5UTR inh: APP translation inhibition | inhibition, % at 2 µM | AID 1285 | 0.82% of 190,000 active | SH-SY5Y APP 5'UTR-luciferase reporter, luminescence;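 active = inhibition above a set limit, derived from the sample mean plus 3 SD, cut at about 45% in these data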
KLF5 inh: suppresses KLF5 promoter-driven expression; DLD-1 KLF5 promoter-luciferase reporter, luminescence; 0.23% of 290,000 active; inhibition, % at 5 µM; AID 1700;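 active = inhibition above a per-plate limit of that plate's mean compound inhibition plus 3 SD, cut at about 60% in these data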;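 note: higher means less KLF5 promoter-driven luciferase light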
Ba/F3 V617F tox: loss of viability in JAK2V617F-driven Ba/F3 cells; Ba/F3 EpoR-JAK2V617F viability, ATP luminescence; inhibition, % at 5.6 µM; 1.1% of 220,000 active;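 active = inhibition above the campaign mean plus 3 SD over all tested compounds, cut at about 24% in these data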;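 note: cytokine-independent growth of Ba/F3 cells driven by EpoR plus mutant JAK2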
BaF3 tox: parental Ba/F3 viability inhibition as JAK2V617F counter-screen; CellTiter-Glo ATP luminescence; inhibition, % at 5.6 µM; 1.1% of 220,000 active; AID 1486;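 active = inhibition above a per-campaign cutoff, the mean inhibition of all tested compounds plus 3 SD, cut at about 27% in these data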
aSyn 5UTR inh: 5' untranslated region of α-synuclein, MLPCN primary screen; alpha-synuclein 5'UTR reporter, inhibitor activity; inhibition, % (tested at 7.5 µM); 0.82% of 300,000 active; in the data active = inhibition above about 60%;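 note: H4 neuroglioblastoma cells stably carrying SNCA 5'UTR luciferase fusion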
IEC-6 tox-1: kills IEC-6 intestinal cells in KLF5 counter-screen. IEC-6 cytotoxicity, luminescence viability. 0.78% of 290,000 active. inhibition, % at 5 µM; in the data active = inhibition above about 22%
KLF5 inh confirm: KLF5 inhibition, confirmation assay | shares compounds with KLF5 inh | DLD-1 KLF5 promoter firefly luciferase reporter, luminescence | inhibition, % at 4 µM | 79% of 610 active | AID 1834;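 active = inhibition above a set limit taken from the earlier primary screen, cut at about 63% in these data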
IEC-6 tox-2: kills rat IEC-6 cells in KLF5 counter-screen | inhibition, % at 4 µM | 56% of 610 active | IEC-6 rat intestinal cells, viability luminescence | AID 1905 | shares compounds with KLF5 inh; in the data active = inhibition above about 23%;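 note: cells exposed to compounds for 48 hours before viability read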
Hits are given with their value; - = inactive; ? = inconclusive; . = no result given.

SMILES	APP 5UTR inh	KLF5 inh	Ba/F3 V617F tox	BaF3 tox	aSyn 5UTR inh	IEC-6 tox-1	KLF5 inh confirm	IEC-6 tox-2
COCCn1c(C)cc(C2=NNC(=Nc3ccccc3F)SC2)c1C	52.4	88.6	-	-	91.4	-	-	-
Cc1ccc(/C=N/NC(=O)c2ccncc2)s1	.	-	-	-	-	-	.	.
Cc1ccc(NC(=O)C(C)Sc2nc(-c3ccccc3)cc(=O)[nH]2)cc1 (stereo not given)	.	-	.	.	-	-	.	.
O=C(c1ccccc1)c1cc([N+](=O)[O-])ccc1N1CCOCC1	92.0	73.6	71.3	74.2	101.3	80.5	72.4	57.7
CCCCCCSc1cc(-c2nc3ccc(C)cn3c2NCc2ccccc2)ccc1OC	.	.	.	.	-	.	.	.
CCCn1c(=O)c(C(=O)OCC)c(O)c2cc(Br)ccc21	-	-	-	-	-	-	.	.
COCCn1c(SCC(=O)NCc2ccc(F)cc2)nc2ccccc21	.	-	.	.	-	-	.	.
O=[N+]([O-])c1ccc(N=Nc2c(Cl)cc(O)cc2Cl)cc1	.	-	81.2	94.9	?	-	-	22.4
COc1ccc(/C=N\NC(=O)c2c(C)nc3ccc(Br)cn23)cc1	89.2	64.7	73.4	72.0	?	47.0	75.3	52.5
Cc1cc(/C=N/Nc2nc(N)ncc2[N+](=O)[O-])c(C)n1-c1ccccc1F	.	77.5	-	-	72.7	-	94.1	-
CC1=Nc2cc(C(=O)NCc3ccco3)ccc2Sc2ccc(C)cc21	96.3	68.1	83.5	80.4	101.2	80.0	83.1	62.3
Cc1ccc(C(=O)Nc2nc3ccccc3[nH]2)cc1	.	85.6	.	.	68.1	-	66.0	-
O=C(Nc1nc2ccccc2[nH]1)C1CCCO1 (stereo not given)	-	-	-	-	-	-	.	.
CCOC(=O)COc1cccc2c(=O)n(CC(=O)NCc3ccc(F)cc3)ccc12	.	62.5	72.2	68.5	75.2	-	80.4	22.6
Cc1ccc(NC(=S)NCCN(C2CCCCC2)C2CCCC2)cc1	-	-	-	-	-	-	.	.
O=C(Nc1ccc(Cl)cc1)Nc1cccc(C(=O)O)c1	-	65.6	-	-	-	-	72.4	-
Oc1cccc(C(Nc2nccs2)c2ccc3cccnc3c2O)c1 (stereo not given)	73.3	73.9	68.4	64.8	132.3	47.6	91.5	63.4
C/C(N)=C(/C#N)C(=O)COC(=O)Cc1coc2ccc3ccccc3c12	-	-	-	-	-	-	.	.
C=C1CCN([C@@H](C)C(=O)NCCCCCC)S(=O)(=O)c2ccccc21	.	.	.	.	-	.	.	.
O=C(Nc1nc(-c2ccccc2)cs1)Nc1ccc(F)cc1F	-	-	-	-	-	-	.	.
Cc1c(C)c(C)c(C(=O)c2ccc(NC(=O)c3ccccc3C(=O)O)cc2)c(C)c1C	.	-	.	.	-	-	.	.
CN(C)c1ccc(/C=N/Nc2cccc(C(=O)O)c2)cc1	.	75.2	.	.	77.0	-	109.2	-
COc1ccc(/C=N/NC(=O)CCn2c3ccccc3c3ccccc32)cc1O	86.8	73.5	77.8	70.6	-	-	79.3	-
CCCCCCCCCn1ccc(=N)cc1	.	71.7	98.7	95.7	81.9	54.3	61.7	54.9
O=C(O)CSCC(=O)N1CCN(Cc2ccc3c(c2)OCO3)CC1	.	-	.	.	-	-	.	.
SMILES	APP 5UTR inh	KLF5 inh	Ba/F3 V617F tox	BaF3 tox	aSyn 5UTR inh	IEC-6 tox-1	KLF5 inh confirm	IEC-6 tox-2
Cc1[nH]n(-c2c(Cl)cc(Cl)cc2Cl)c(=O)c1C=Nc1ccc(S(=O)(=O)N2CCOCC2)cc1	-	-	-	-	-	-	.	.
COc1cc(/C=N/NS(=O)(=O)c2ccc(C)cc2)ccc1OCc1ccc(C(=O)O)cc1	-	77.5	-	-	84.2	-	-	-
COc1ccc(OC)c(NC(=O)Cn2nc(C)c3ccccc3c2=O)c1	.	-	.	.	-	-	.	.
COc1ccc(C(=O)N/N=C\c2coc3ccccc3c2=O)cc1	.	-	-	-	-	-	.	.
O=C(NNC(=O)c1ccccc1O)c1ccc(Cl)c(S(=O)(=O)N2CCc3ccccc32)c1	.	.	.	.	-	.	.	.
Cc1ccc(N(C(=O)CNC(=O)c2ccco2)C(C(=O)NC2CCCCC2)c2cccnc2)cc1C (stereo not given)	.	-	.	.	-	-	.	.
O=C(Nc1ccc(N2CCN(C(=O)c3cccs3)CC2)cc1)c1cccc(F)c1	.	-	.	.	-	-	.	.
CCc1cc(C(=O)N2CCCC(CCC(=O)N3CCN(c4ccccn4)CC3)C2)no1 (stereo not given)	-	-	-	-	-	-	.	.
CCCS(=O)(=O)c1cnc(C2COc3ccccc3O2)nc1N (stereo not given)	.	98.3	.	.	67.8	-	78.4	-
C#Cc1ccc([C@@H]2C=C(C(=O)N3CCN(Cc4ccccc4)CC3)O[C@H](OCCCCO)C2)cc1	-	66.0	93.9	87.5	98.8	-	72.9	-
CC(C)CC(=O)NC(=S)NNC(=O)c1ccc([N+](=O)[O-])cc1	-	-	-	-	-	-	.	.
CCCNC(=O)COC(=O)c1ccccc1C(=O)c1ccc(Cl)c([N+](=O)[O-])c1	-	-	-	-	-	-	.	.
Cc1ccc(-c2nc(-c3ccccn3)no2)cc1	-	88.2	-	-	99.3	-	99.6	41.6
C/C(=N\Nc1ccc2nncn2n1)c1ccccn1	.	67.8	75.9	68.6	93.9	-	76.2	82.9
Cn1c(O)c(N=NC(=O)c2cc(-c3cccs3)nc3ccccc23)c2ccccc21	-	-	-	-	-	-	.	.
COc1ccc(-c2nc3ccccc3n2Cc2ccc(C)cc2)cc1	-	-	-	-	-	-	.	.
O=C(Nc1cccc(-c2ccc(N3CCCCC3)nn2)c1)C(F)(F)F	.	75.6	.	.	96.2	-	-	-
O=[N+]([O-])c1cc(CN2CCN(c3ccccc3)CC2)c(O)c2ncccc12	80.1	76.3	73.6	75.5	82.0	51.8	89.2	76.6
CSc1ccccc1OCc1cc(C(=O)N(C)Cc2cnccn2)no1	.	-	.	.	-	-	.	.
C=CCC(=O)N1CCCC(CO)(Cc2ccc(F)cc2F)C1 (stereo not given)	.	-	.	.	-	-	.	.
O=C(O)CSCC(=O)Nc1ccc(C2CCCCC2)cc1	67.5	74.9	-	-	108.1	-	77.1	-
CCC1CCCCN1S(=O)(=O)c1ccc(C(=O)N(CCCN(C)C)c2nc3cc4c(cc3s2)OCO4)cc1 (stereo not given)	.	-	.	.	-	-	.	.
CCCc1nc2c(=O)n(C)c(=O)nc-2n(C)n1	-	71.9	73.1	85.5	.	-	111.9	48.6
O=C(CN1C(=O)c2ccccc2S1(=O)=O)c1ccc2c(c1)OCCCO2	.	101.1	-	-	114.4	-	108.5	-
c1ccc2c(c1)nc1n2CCN1CCN1CCCC1	.	-	.	.	-	-	.	.
SMILES	APP 5UTR inh	KLF5 inh	Ba/F3 V617F tox	BaF3 tox	aSyn 5UTR inh	IEC-6 tox-1	KLF5 inh confirm	IEC-6 tox-2
Cc1cnc(C(=O)OCC(=O)N2CCN(S(=O)(=O)c3ccc(Cl)cc3)CC2)cn1	.	.	.	.	-	.	.	.
CCc1ccn2cc(-c3ccc4c(c3)OCO4)nc2c1	.	66.2	-	-	107.0	-	62.4	-
CN(C)c1ccc(/C=C(\C#N)c2ccccn2)cc1	-	68.8	-	-	101.5	-	65.8	-
COc1cc(C(=O)N/N=C(\C)c2ccccn2)cc(OC)c1OC	.	83.5	.	.	109.2	95.5	-	35.0
O=c1c2cccnc2[nH]c(=S)n1CCCN1CCN(c2ccc(F)cc2)CC1	-	-	-	-	-	-	.	.
COc1ccc(C(=O)NN(C)c2nc(C(F)(F)F)nc3ccccc23)cc1	94.8	81.8	95.5	95.2	-	95.8	95.7	81.0
Cc1cc(OCC(=O)N2CCC(C(=O)O)CC2)c2c(C)c(C)c(=O)oc2c1	.	-	.	.	-	-	.	.
C/C(=N\O)c1cc(Cl)ccc1O	.	-	-	-	-	-	.	.
